Data on 28 compounds can be found in PubChem BioAssay AID652118 (Broad Institute, 2013).

Entries with a potency or affinity are not part of this list. The source made the active and inactive calls.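 The calls were made as follows: active = compounds lowering cell ATP signal whose fitted half-effect concentration is at most twice the top tested dose; inconclusive = flat curves with 30 to 70% signal loss, or poor fits; inactive = the rest.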

The assay is described as follows: loss of viability in hepatoma HepG2 cells – cell-based, ATP luminescence, dry powder, cytotoxicity control, dose response (AID 652118). To be noted: CellTiter-Glo ATP luminescence, 48 h; series mostly up to 26 µM.
As for `CC(C)OC(=O)C1(CCOc2ccccc2)CCN(Cc2ccc(O)c(Cl)c2)CC1`, the compound was classed as inactive. Under `CCOC(=O)C1(Cc2ccccc2)CCN(Cc2ccc(O)c(Cl)c2)CC1` stands “inactive”. `O=C(Nc1ccccc1)C1(CCOc2ccccc2)CCN(Cc2ccc(O)c(Cl)c2)CC1`: the compound was classed as inactive. The result for `CCNC(=O)C1(CCOc2ccccc2)CCN(Cc2ccc(O)c(Cl)c2)CC1` reads “inactive”; that for `O=C(N1CCCC1)C1(CCOc2ccccc2)CCN(Cc2ccc(O)c(Cl)c2)CC1`, “inactive”.

Consider `CC(C)(C)OC(=O)C1(CCOc2ccccc2)CCN(Cc2ccc(O)c(Cl)c2)CC1`, for which the call was inactive. For the compound `CCOC(=O)c1c(CN2CCN(CCO)CC2)n(-c2ccccc2)c2cc(Br)c(O)cc12`, the compound was called inactive.

On to `CCOC(=O)C1(CCOC)CCN(Cc2ccc(O)c(Cl)c2)CC1`, for which the compound was called inactive. For `C/C1=C\C[C@H](OC(=O)c2ccc(O)cc2)/C(C)=C/[C@@H](O)C(C)(C)CCC1`, the result was inactive. Under `CCN(C)C(=O)C1(CCOc2ccccc2)CCN(Cc2ccc(O)c(Cl)c2)CC1` stands “inactive”. As to `C=CCOc1ccc(CN2CCC(CCOc3ccccc3)(C(=O)N(C)CC)CC2)cc1Cl`, the result was inactive. The result for `CCOC(=O)C1(CCOc2ccccc2)CCN(Cc2ccc(O)cc2)CC1` reads “inactive”. The result for `CCOC(=O)C1(Cc2cccc(OC)c2)CCN(Cc2ccc(O)c(Cl)c2)CC1` reads “inactive”; that for `CCOC(=O)C1(CCOc2ccccc2)CCN(Cc2ccc(OC)c(Cl)c2)CC1`, “inactive”; that for `CCOC(=O)C1(CCOc2ccccc2)CCN(Cc2ccc(O)c(Cl)c2)CC1`, “inactive”. Take `C=CCOc1ccc(CN2CCC(CCOc3ccccc3)(C(=O)N3CCCC3)CC2)cc1Cl`: the call was inactive. The result for `C=CCOc1ccc(CN2CCC(CCOc3ccccc3)(C(=O)NCC)CC2)cc1Cl` reads “inactive”; that for `CCOC(=O)C1(CCOc2ccccc2)CCN(Cc2cccc(Cl)c2)CC1`, “inactive”; that for `CCOC(=O)C1(CCOC)CCCN(Cc2ccc(Cl)cc2)C1` (stereo not drawn), “inactive”. Regarding `C=CCOc1ccc(CN2CCC(CCOc3ccccc3)(C(=O)OCC)CC2)cc1Cl`, the call was inactive.

Regarding `C=CCOc1ccc(CN2CCC(CCOc3ccccc3)(C(=O)NC3CCCC3)CC2)cc1Cl`, the outcome was inactive. Under `CCOC(=O)C1(CCOc2ccccc2)CCN(C(=O)c2ccc(O)c(Cl)c2)CC1` stands “inactive”; under `CCOC(=O)C1CCN(C(=O)OC(C)(C)C)CC1`, “inactive”; under `C=CCOc1ccc(CN2CCC(CCOc3ccccc3)(C(=O)O)CC2)cc1Cl`, “inactive”. Under `CCOC(=O)C1(CCOc2ccccc2)CCN(Cc2ccc(OC)cc2)CC1` stands “inactive”; under `CCOC(=O)C1(CCOc2ccccc2)CCN(Cc2ccc3[nH]c(=O)oc3c2)CC1`, “inactive”. For `O=C(NC1CCCC1)C1(CCOc2ccccc2)CCN(Cc2ccc(O)c(Cl)c2)CC1`, the call was inactive. For the compound `C/C1=C\[C@@H](O)C(C)(C)CCCC2(C)OC2C[C@@H]1OC(=O)c1ccc(O)cc1` (stereo partly drawn), the compound was classed as inactive.
